# Structures can show the parent of a compound that is named as a salt. ± gives the uncertainty stated by the source.
# Test system: Caenorhabditis elegans N2
# Assay: food intake (mean delta OD600 / animal over 72 h) with 50 uM loxapine co-treatment (OD600 units per animal); higher = more food eaten (less suppression of loxapine-induced hyperphagia)
# Conditions: first compound 33 µM, loxapine concentration 50 µM
# Description: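 C. elegans N2 adults (FUDR-sterilised, day 1) in 96-well plates fed gamma-irradiated bacteria. Each library drug (MedChemExpress FDA-approved library) at 33 uM was combined with loxapine at 50 uM. Food intake was measured as bacterial clearance: the change in OD600 from day 1 to 72 h, normalised per animal (mean over 14-21 wells of about 10-12 worms). Drugs flagged for bacterial lysis or sickness were excluded by the authors.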
row,SMILES,food intake
1,O=C(C1CCCCC1)N1CC(=O)N2CCc3ccccc3C2C1 (stereo not given) [praziquantel] + CN1CCN(C2=Nc3ccccc3Oc3ccc(Cl)cc32)CC1 [loxapine],0.0224 ± 0.0023
2,CC(=O)Nc1ncc([N+](=O)[O-])s1 [nithiamide] + CN1CCN(C2=Nc3ccccc3Oc3ccc(Cl)cc32)CC1 [loxapine],0.0244 ± 0.0027
3,CN(C)[C@@H]1C(O)=C(C(N)=O)C(=O)[C@@]2(O)C(O)=C3C(=O)c4c(O)ccc(Cl)c4[C@@H](O)[C@H]3C[C@@H]12 [demeclocycline (hydrochloride)] + CN1CCN(C2=Nc3ccccc3Oc3ccc(Cl)cc32)CC1 [loxapine],0.0207 ± 0.0035
4,COc1cc(O)c(C(=O)c2ccccc2)cc1S(=O)(=O)O [sulisobenzone] + CN1CCN(C2=Nc3ccccc3Oc3ccc(Cl)cc32)CC1 [loxapine],0.0234 ± 0.0024
5,C=CCNC(N)=S [allylthiourea] + CN1CCN(C2=Nc3ccccc3Oc3ccc(Cl)cc32)CC1 [loxapine],0.0237 ± 0.003
6,CO/N=C(\C(=O)N[C@@H]1C(=O)N2C(C(=O)O)=C(CSc3nc(=O)c(O)nn3C)CS[C@H]12)c1csc(N)n1 [ceftriaxone (sodium salt)] + CN1CCN(C2=Nc3ccccc3Oc3ccc(Cl)cc32)CC1 [loxapine],0.0251 ± 0.0082
7,CNC(=O)[C@H](Cc1c[nH]c2ccccc12)NC(=O)[C@@H](CC(=O)NO)CC(C)C + CN1CCN(C2=Nc3ccccc3Oc3ccc(Cl)cc32)CC1 [loxapine],0.0195 ± 0.0054
8,CN(CCOc1ccc(CC2SC(=O)NC2=O)cc1)c1ccccn1 (stereo not given) [rosiglitazone] + CN1CCN(C2=Nc3ccccc3Oc3ccc(Cl)cc32)CC1 [loxapine],0.0226 ± 0.0041
9,Nc1nc2c(ncn2COC(CO)CO)c(=O)[nH]1 [ganciclovir] + CN1CCN(C2=Nc3ccccc3Oc3ccc(Cl)cc32)CC1 [loxapine],0.0236 ± 0.0019
10,Cc1ccnc(NS(=O)(=O)c2ccc(N)cc2)n1 [sulfamerazine] + CN1CCN(C2=Nc3ccccc3Oc3ccc(Cl)cc32)CC1 [loxapine],0.0224 ± 0.0031
11,NC(=O)c1cnccn1 [pyrazinamide] + CN1CCN(C2=Nc3ccccc3Oc3ccc(Cl)cc32)CC1 [loxapine],0.0222 ± 0.0034
12,CCCc1nn(C)c2c(=O)[nH]c(-c3cc(S(=O)(=O)N4CCN(C)CC4)ccc3OCC)nc12 [sildenafil (citrate)] + CN1CCN(C2=Nc3ccccc3Oc3ccc(Cl)cc32)CC1 [loxapine],0.024 ± 0.0028
13,CN1C(=O)C[C@@H](C(=O)N[C@@H](Cc2c[nH]cn2)C(=O)N2CCC[C@H]2C(N)=O)NC1=O [taltirelin] + CN1CCN(C2=Nc3ccccc3Oc3ccc(Cl)cc32)CC1 [loxapine],0.022 ± 0.0034
14,CO/N=C1\CN(c2nc3c(cc2F)c(=O)c(C(=O)O)cn3C2CC2)CC1CN (stereo not given) [gemifloxacin (mesylate)] + CN1CCN(C2=Nc3ccccc3Oc3ccc(Cl)cc32)CC1 [loxapine],0.023 ± 0.0032
15,CC(C)(C)C(=O)C(Oc1ccc(Cl)cc1)n1ccnc1 (stereo not given) [climbazole] + CN1CCN(C2=Nc3ccccc3Oc3ccc(Cl)cc32)CC1 [loxapine],0.0235 ± 0.012
16,CC(C)C(=O)c1c(C(C)C)nn2ccccc12 [ibudilast] + CN1CCN(C2=Nc3ccccc3Oc3ccc(Cl)cc32)CC1 [loxapine],0.0243 ± 0.0046
17,Nc1nnc(-c2cccc(Cl)c2Cl)c(N)n1 [lamotrigine] + CN1CCN(C2=Nc3ccccc3Oc3ccc(Cl)cc32)CC1 [loxapine],0.0237 ± 0.008
18,Cc1[nH]c(=O)c(C#N)cc1-c1ccncc1 [milrinone] + CN1CCN(C2=Nc3ccccc3Oc3ccc(Cl)cc32)CC1 [loxapine],0.0238 ± 0.0035
19,CCOC(=O)C(C)(C)Oc1ccc(Cl)cc1 [clofibrate] + CN1CCN(C2=Nc3ccccc3Oc3ccc(Cl)cc32)CC1 [loxapine],0.0218 ± 0.0033
20,Nc1ccn([C@@H]2CS[C@H](CO)O2)c(=O)n1 [lamivudine] + CN1CCN(C2=Nc3ccccc3Oc3ccc(Cl)cc32)CC1 [loxapine],0.0212 ± 0.003

row,SMILES,food intake
1,CC(=O)C1C(=O)C=C(C)OC1=O (stereo not given) [dehydroacetic acid] + CN1CCN(C2=Nc3ccccc3Oc3ccc(Cl)cc32)CC1 [loxapine],0.0214 ± 0.0043
2,CN(C)c1cc(NC(=O)CNC(C)(C)C)c(O)c2c1C[C@H]1C[C@H]3[C@H](N(C)C)C(O)=C(C(N)=O)C(=O)[C@@]3(O)C(O)=C1C2=O [tigecycline] + CN1CCN(C2=Nc3ccccc3Oc3ccc(Cl)cc32)CC1 [loxapine],0.0234 ± 0.0019
3,CCOC(=O)[C@H](CCc1ccccc1)N[C@@H](C)C(=O)N1Cc2ccccc2C[C@H]1C(=O)O [quinapril (hydrochloride)] + CN1CCN(C2=Nc3ccccc3Oc3ccc(Cl)cc32)CC1 [loxapine],0.0212 ± 0.003
4,CN1C(C(=O)Nc2ccccn2)=C(O)c2ccccc2S1(=O)=O [piroxicam] + CN1CCN(C2=Nc3ccccc3Oc3ccc(Cl)cc32)CC1 [loxapine],0.0225 ± 0.0032
5,CC(=O)O[C@H]1CC[C@H]2[C@@H]3CCc4cc(O)ccc4[C@H]3CC[C@]12C [b-estradiol 17-acetate] + CN1CCN(C2=Nc3ccccc3Oc3ccc(Cl)cc32)CC1 [loxapine],0.0213 ± 0.0046
6,C[C@H](Cn1cnc2c(N)ncnc21)OCP(=O)(O)O [tenofovir] + CN1CCN(C2=Nc3ccccc3Oc3ccc(Cl)cc32)CC1 [loxapine],0.0219 ± 0.0044
7,O=C(O)CCCCCCCC(=O)O [azelaic acid] + CN1CCN(C2=Nc3ccccc3Oc3ccc(Cl)cc32)CC1 [loxapine],0.0259 ± 0.018
8,CCc1nc(N)nc(N)c1-c1ccc(Cl)cc1 [pyrimethamine] + CN1CCN(C2=Nc3ccccc3Oc3ccc(Cl)cc32)CC1 [loxapine],0.0221 ± 0.003
9,COc1ccc(CNc2nc(N3CCC[C@H]3CO)ncc2C(=O)NCc2ncccn2)cc1Cl [avanafil] + CN1CCN(C2=Nc3ccccc3Oc3ccc(Cl)cc32)CC1 [loxapine],0.023 ± 0.0037
10,CC1(C)[C@H](C(=O)O)N2C(=O)C[C@H]2S1(=O)=O [sulbactam] + CN1CCN(C2=Nc3ccccc3Oc3ccc(Cl)cc32)CC1 [loxapine],0.0225 ± 0.0027
11,O=c1[nH]c(=O)n([C@H]2C[C@H](O)[C@@H](CO)O2)cc1C(F)(F)F [trifluorothymidine] + CN1CCN(C2=Nc3ccccc3Oc3ccc(Cl)cc32)CC1 [loxapine],0.0216 ± 0.0028
12,O=C(c1cc(Cc2n[nH]c(=O)c3ccccc23)ccc1F)N1CCN(C(=O)C2CC2)CC1 [olaparib] + CN1CCN(C2=Nc3ccccc3Oc3ccc(Cl)cc32)CC1 [loxapine],0.0205 ± 0.005
13,OCCN1C[C@H](O)[C@@H](O)[C@H](O)[C@H]1CO [miglitol] + CN1CCN(C2=Nc3ccccc3Oc3ccc(Cl)cc32)CC1 [loxapine],0.0214 ± 0.005
14,Cc1nc(C)c(Cl)c(O)c1Cl [clopidol] + CN1CCN(C2=Nc3ccccc3Oc3ccc(Cl)cc32)CC1 [loxapine],0.0241 ± 0.0032
15,COc1ccc2[nH]c([S@@+]([O-])Cc3ncc(C)c(OC)c3C)nc2c1 [Esomeprazole (magnesium trihydrate)] + CN1CCN(C2=Nc3ccccc3Oc3ccc(Cl)cc32)CC1 [loxapine],0.0226 ± 0.0041
16,C[C@]12CC[C@@H]3c4ccc(O)cc4CC[C@H]3[C@@H]1CC[C@@H]2OC(=O)CCC1CCCC1 [estradiol (cypionate)] + CN1CCN(C2=Nc3ccccc3Oc3ccc(Cl)cc32)CC1 [loxapine],0.0224 ± 0.0087
17,O=C1CC2(CCCC2)CC(=O)N1CCCCN1CCN(c2ncccn2)CC1 [buspirone (hydrochloride)] + CN1CCN(C2=Nc3ccccc3Oc3ccc(Cl)cc32)CC1 [loxapine],0.0245 ± 0.0044
18,CC1CNc2c(cccc2S(=O)(=O)N[C@@H](CCCNC(=N)N)C(=O)N2CC[C@@H](C)C[C@@H]2C(=O)O)C1 (stereo not given in full) [argatroban (monohydrate)] + CN1CCN(C2=Nc3ccccc3Oc3ccc(Cl)cc32)CC1 [loxapine],0.0229 ± 0.002
19,O=C1NC(=O)C(c2ccccc2)(c2ccccc2)N1 [phenytoin] + CN1CCN(C2=Nc3ccccc3Oc3ccc(Cl)cc32)CC1 [loxapine],0.0218 ± 0.0037
20,Fc1ccc([C@@H]2CCNC[C@H]2COc2ccc3c(c2)OCO3)cc1 [paroxetine (hydrochloride)] + CN1CCN(C2=Nc3ccccc3Oc3ccc(Cl)cc32)CC1 [loxapine],0.0221 ± 0.0043
